Results taken from PubChem BioAssay (NCI).
About 83,000 compounds went through this panel and 20% of them were active in at least one assay; those are over-represented in the sample as a whole.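 For each line, cells grew in 96-well plates with the test compound present at a single concentration for 48 hours.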 A number with no mark means an inactive call. Activity calls are given as the source filed them. The calls were made as follows: active = growth percent below 10; inactive = the rest.

Test system: HL-60(TB) leukemia
Test: NCI-60 one-dose screen, 48 h (100 = growth as untreated, 0 = no growth, -100 = all killed)
Conditions: 10 µM unless noted

| SMILES | growth |
| --- | --- |
| CCOP(=O)(OCC)/C(C#N)=C/c1c(C)[nH]c2ccccc12 | 96.6% |
| OCCNC(=S)Nc1ccc(-c2nc(N3C[C@H]4CC[C@@H](C3)O4)c3cccn3n2)cc1 | 38.2% |
| N#Cc1c(-c2ccc(F)cc2)nc(N/N=C/c2c[nH]c3ccccc23)nc1N1CCOCC1 | 2.62% (active) |
| Clc1ccc2c(c1)NC1(CCSc3ccccc31)n1nccc1-2 (centres undefined) | 97.4% |
| COc1ccc(-c2ccc(-c3ccc(C(=N)N)cn3)s2)cc1OC | 94.9% |
| O=C(NC1CCCCCC1)c1ccc2c(=O)n3c(nc2c1)CCCCC3 | 144% |
| COc1ccc(C(=O)c2cc(C)c(OC)c(C)c2)c(OC)c1N(C(=O)CCl)C(=O)CCl | -42.3% (active) |
| C=CCCC(=O)N1C=CC(=O)[C@H](O)[C@@H]1/C=C/c1ccccc1 | 32.2% [100 µM] |
| COc1ccc(/C=C/C(=O)c2cc3c(N)c(C(=O)Nc4ccccc4Cl)sc3nc2C)cc1 | 4.2% (active) |
| COc1cccc(/C=C2\COc3ccc(O)cc3C2=O)c1OC | -14.5% (active) |
| N#C/C(=C\c1ccc(-c2cc(C(F)(F)F)ccc2Cl)o1)c1nc(-c2ccco2)cs1 | 89.2% |
| CC(=O)Nc1ccc(C(=O)Nc2cc(-c3ccccc3)ccc2N)cc1 | 65.5% |
| O=C(CCCCCCCCC(=O)N/N=C\c1cc(Cl)ccc1O)N/N=C\c1cc(Cl)ccc1O | 9.81% (active) |
| Nc1ccc(C2=NN(C(=O)c3cc(-c4ccc(Cl)cc4)nc4ccccc34)C(c3ccccc3)C2)cc1 (centres undefined) | -6.07% (active) |
